Measured values taken from PubChem BioAssay (NCI).
This is part of a sample that, as a whole, favours compounds with a hit. Of some 79,000 tested, about 15% had one in any assay. Unmarked numbers belong to inactive results. Active and inactive are the calls of the source. Cut-off read from the data, not from the text of the source: active = growth inhibition above about 70%; inactive = the rest.

What was measured:
[1] = NCI Yeast Anticancer Drug Screen. Data for the rad50 strain (AID 155);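 note: 0% = growth of vehicle-only cultures of the same strain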; details: S. cerevisiae rad50 strain growth inhibition, active compounds read high
Method in brief: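 Yeast carrying a defined DNA repair defect were exposed to test compounds, and growth was compared with vehicle-treated controls to give percent inhibition.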

[2] = NCI Yeast Anticancer Drug Screen. Data for the mec2-1 strain (AID 157); details: S. cerevisiae mec2-1 strain, active compounds read high
Method in brief: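 Strain: mec2-1 (DNA repair/cell cycle alteration). Compound exposure, then growth measured; inhibition expressed relative to vehicle.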

[3] = NCI Yeast Anticancer Drug Screen. Data for the sgs1 mgt1 strain (AID 161);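 note: 0% = growth of cultures given vehicle only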; details: S. cerevisiae sgs1 mgt1 strain, active compounds read high
Method in brief: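 Inhibition of yeast growth, normalised to vehicle-treated controls, is reported for a strain bearing genetic alterations in DNA damage repair.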

[4] = NCI Yeast Anticancer Drug Screen. Data for the cln2 rad14 strain (AID 165);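 note: 0% = growth equal to vehicle treated cultures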; details: S. cerevisiae cln2 rad14 strain, active compounds read high
Method in brief: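 Compounds are applied to the cln2 rad14 yeast strain, and growth is then compared with that of vehicle-treated cultures to give inhibition.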

[5] = NCI Yeast Anticancer Drug Screen. Data for the bub3 strain (AID 167); details: S. cerevisiae bub3 mutant strain, active compounds read high
Method in brief: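 Compounds were applied to a genetically altered yeast strain carrying a cell-cycle control defect. Growth inhibition was scored against vehicle-treated controls.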

[6] = NCI Yeast Anticancer Drug Screen. Data for the mlh1 rad18 strain (AID 175); details: S. cerevisiae mlh1 rad18 strain growth inhibition, active compounds read high
Method in brief: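 Read-out is yeast growth inhibition, calculated against vehicle-only controls. The compound was applied to a strain engineered with DNA damage repair alterations.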

[7] = at 5.0 µM (retest, dose inferred, filed as 0.5)
[8] = at 50.0 µM (retest, dose inferred, filed as 5.0)

SMILES | growth inhibition [1, 7] | growth inhibition [1, 8] | growth inhibition ([1]; at 50.0 µM) | growth inhibition [2, 7] | growth inhibition [2, 8] | growth inhibition ([2]; at 50.0 µM) | growth inhibition [3, 7] | growth inhibition [3, 8] | growth inhibition ([3]; at 50.0 µM) | growth inhibition [4, 7] | growth inhibition [4, 8] | growth inhibition ([4]; at 50.0 µM) | growth inhibition [5, 7] | growth inhibition [5, 8] | growth inhibition ([5]; at 50.0 µM) | growth inhibition [6, 7] | growth inhibition [6, 8] | growth inhibition ([6]; at 50.0 µM)
Clc1ccc(CSCCc2ccncc2)cc1Cl | -5% | 98% (active) | 98.7% (active) | 0% | 96% (active) | 99% (active) | 5% | 97% (active) | 97.5% (active) | -19% | 95% (active) | 97.6% (active) | 5% | 98% (active) | 98.2% (active) | 4% | 97% (active) | 98.8% (active)
CCNC(=S)N/N=C(\C)c1cccc(C)n1 | -5% | 21% | 54.6% | -37% | 34% | 76.3% (active) | -31% | 22% | 54.7% | -21% | 24% | 50.9% | -20% | 27% | 62% | -9% | 21% | 37.2%
CC(C)C1=C(O)C2=C(C(=O)C1=O)C1(C)CCCC(C)(C)C1C(O)C2OC=O (configuration not stated) | 91% (active) | 95% (active) | 92.2% (active) | 100% (active) | 100% (active) | 93.7% (active) | 99% (active) | 100% (active) | 93.5% (active) | 81% (active) | 99% (active) | 92% (active) | 100% (active) | 100% (active) | 92.5% (active) | 98% (active) | 99% (active) | 87.5% (active)
CCC(C)OC(=O)Nc1cccc(Cl)c1 (configuration not stated) | 12% | 61% | 83.4% (active) | -7% | 1% | 23.9% | 4% | 14% | 79.5% (active) | 6% | -16% | 14.8% | -19% | -8% | 1.4% | 5% | 29% | 78.8% (active)
CCOc1ccc2nc([NH-])sc2c1.CCOc1ccc2nc([NH-])sc2c1.CCOc1ccc2nc([NH-])sc2c1.CCOc1ccc2nc([NH-])sc2c1.[Cl][Rh][Cl] | -5% | 46% | 29.9% | 0% | 32% | 31.6% | 4% | 63% | 67.2% | -5% | 26% | 30.1% | -10% | 34% | 0.25% | 6% | 81% (active) | 80% (active)
CCN(CC)CCC(=O)c1ccc(Oc2ccc(C)cc2)cc1 | 13% | 71% (active) | 29.9% | 6% | 36% | 40.2% | 24% | 75% (active) | 58% | 15% | 93% (active) | 24.9% | 18% | 89% (active) | 67% | 22% | 81% (active) | 53.1%
Cc1ccccc1NC(=S)N/N=C(/c1ccccc1)c1ccccn1 | 5% | 94% (active) | 53.9% | -17% | 92% (active) | 61% | 26% | 92% (active) | 69.7% | -38% | 91% (active) | 68.4% | -47% | 92% (active) | 76.3% (active) | 26% | 92% (active) | 75.4% (active)
C[C@@H]1CC=C[C@@H](NC(=O)OCc2ccccc2)[C@H]1C=O | -4% | 30% | 13.6% | -5% | -2% | -7.1% | -2% | 15% | 69.3% | -8% | 12% | 15.7% | -18% | 47% | 5.3% | -20% | 40% | 80.2% (active)
CC(C)=NNc1ncnc2nc[nH]c12 | 11% | 3% | 12.5% | -1% | -11% | 19.1% | -4% | -13% | -28.8% | 4% | -3% | 25.6% | 5% | 2% | 6.9% | -14% | 3% | -7.5%
